Reference: PubChem BioAssay AID686978 (National Center for Advancing Translational Sciences (NCATS), 2013)
The campaign covered roughly 420,000 compounds. About 64,000 (15%) were called active. Inconclusive results (about 27%) are left out. The call rests on the fitted dose curve; in most records, active means well fitted inhibition curve with a large enough effect; inconclusive means small, poorly fitted or top-dose-only effect; inactive means flat fitted curve, though single readings scatter. Not all results are given here. Where a call stands in place of a potency, no number is given.

Test: qHTS for Inhibitors of human tyrosyl-DNA phosphodiesterase 1 (TDP1): qHTS in cells in absence of CPT; further: nearly all actives have a fitted effect of over 55% in size
Conditions: DT40 Tdp1-/- hTDP1 cells, no CPT, ATP luminescence, 48 h; activity change, negative = growth inhibition: at 46.2 µM (top of the series)
Method in brief: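 No-CPT arm: Tdp1-/-;hTDP1 DT40 cells (400/well) plus compounds, incubated ≥48 hr at 37 °C. Readout CellTiter-Glo luminescence.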
Potency means the concentration at half of the fitted maximal effect.

Row | SMILES | Potency
1 | CC(C)c1c(C(=O)N/N=C/c2ccc(-c3ccccc3)cc2)nnn1-c1nonc1N | inactive
2 | CC(=O)c1ccc(Oc2cc(C)nc(-n3nc(C)cc3C)n2)cc1 | 0.58 µM (active)
3 | Cc1cc(C)c(C#N)c(SCS(=O)c2ccc(C(C)(C)C)cc2)n1 (stereo unspecified) | inactive
4 | N#Cc1ccc(OCC(=O)NC(=O)NC2CCS(=O)(=O)C2)cc1 (stereo unspecified) | inactive
5 | CCCc1ccc(C(=O)[C@@H]2[C@@H](C(C)=O)N3c4ccc(F)cc4C=C[C@@H]3[C@@]23C(=O)Nc2ccccc23)cc1 | 18.4 µM (active)
6 | Cc1ccc(Cl)cc1N1CCN(C(=O)c2cccn3c(=O)c4cc(Cl)ccc4nc23)CC1 | inactive
7 | CC1(C)CC(CC(=O)O)C(=O)O1 (stereo unspecified) | inactive
8 | Cc1c(Cl)c([N+](=O)[O-])nn1CC(=O)NCCCN1CCOCC1 | inactive
9 | CCOc1ccccc1CN1CCN(C2CCC2)CC1CCO (stereo unspecified) | inactive
10 | O=C1COc2c1ccc(O)c2O | inactive
11 | O=C(O)CC1(CC(=O)Nc2cccc(C(F)(F)F)c2)CCCC1 | inactive
12 | COc1cccc(CNS(=O)(=O)c2cc3c(cc2C)n(C)c(=O)c(=O)n3C)c1 | inactive
13 | CCOC(=O)c1ccccc1NC(=O)CSc1nc2ccccc2c(=O)[nH]1 | inactive
14 | CN(Cc1ccccc1)C(=O)CCNC(=O)Cn1cnc2ccccc2c1=O | inactive
15 | O=S(=O)(c1ccc(NC(=S)NN=C(C2CC2)C2CC2)cc1)N1CCOCC1 | inactive
16 | O=C(Cn1nc([N+](=O)[O-])nc1Br)NC1CCCCC1 | inactive
17 | CN(C)C=NC(=O)c1cccn1-c1ncc(C(F)(F)F)cc1Cl | inactive
18 | O=C1OCC2=C1C(c1ccccc1)CC(=O)N2c1cccc(F)c1 (stereo unspecified) | inactive
19 | Cc1cccc(NC(=O)C(C)N2C(=O)C3C4CC(C(Br)C4Br)C3C2=O)c1 (stereo unspecified) | inactive
20 | O=C(Nc1ccccc1Cl)Nc1cccc2cccnc12 | inactive
21 | Cc1cc(N2C(=O)C(=O)/C(=C(/O)c3ccc(Cl)cc3)C2c2cccc(Br)c2)no1 (stereo unspecified) | inactive
22 | COc1ccc(C(C)=O)cc1CSc1nc2nc(C)cc(C)n2n1 | inactive
23 | CC(=O)N1CCN(C(=O)C2(NC(=O)Nc3ccc(C)cc3)CCCCC2)CC1 | inactive
24 | Cc1cccc(NC(=O)CN2CCN(CC(=O)NCC3(N4CCCCC4)CCCCC3)CC2)c1C | inactive

Row | SMILES | Potency
25 | COc1ccc(CCNCc2c(-c3ccccc3)n(C)c3ccccc23)cc1 | 16.4 µM (active)
26 | C[C@H](CO)N1C[C@H](C)[C@@H](CN(C)S(=O)(=O)c2ccc(F)cc2)Oc2c(NC(=O)Nc3ccccc3)cccc2C1=O | inactive
27 | O=C(CSc1nnc2scc(-c3ccc(F)cc3)n12)NCc1ccco1 | inactive
28 | CCCN1C(=O)C(NS(=O)(=O)c2ccc(N)cc2)(C(F)(F)F)C(C(=O)OC)=C1C (stereo unspecified) | inactive
29 | C=CCN1C(=O)C(Cc2cccc(Cl)c2)S/C1=N/N=C/c1ccco1 (stereo unspecified) | inactive
30 | Cc1ccccc1-c1nc(SCC(=O)N(C)c2ccccc2)c2c(=O)n(C)c(=O)n(C)c2n1 | 9.2 µM (active)
31 | COc1cc(C(=O)NCC2(c3ccccc3)CCCC2)ccc1OC(C)C | 10.3 µM (active)
32 | Fc1ccc2[nH]c3c(N4CCN(Cc5ccc6c(c5)OCO6)CC4)ncnc3c2c1 | 2.31 µM (active)
33 | COC(=O)C1CC2=C(CC(C)(C)CC2=O)N(c2ccccc2)C1=O (stereo unspecified) | inactive
34 | CC(C)N(C(=O)Cn1c(SCC(=O)N2CCN(c3ccccc3)CC2)nc2ccccc21)C(C)C | inactive
35 | CN(Cc1cccnc1)C(=O)c1cc(COc2ccc3ncccc3c2)on1 | 8.2 µM (active)
36 | CSc1ccc(CN(C)CC(=O)NCc2ccc(F)cc2)cc1 | inactive
37 | Cc1cccc(C)c1NC(=O)COC(=O)c1ccccc1O | inactive
38 | CS(=O)(=O)Nc1cccc(-c2cncnc2Nc2ccccc2)c1 | inactive
39 | C/C(=N\NC(=O)OC(C)(C)C)c1ccc[nH]1 | inactive
40 | Cc1cnc(C(=O)Oc2cccc(Cl)c2Cl)cn1 | inactive
41 | Cc1ccc(-c2nc(Cn3c(=O)cc(-c4ccccc4)c4c(C)nn(C)c43)c(C)o2)cc1 | inactive
42 | Cc1ccc(S(=O)(=O)CCC(=O)OCc2ccccc2)cc1 | inactive
43 | CCN1C(=O)c2ccccc2Sc2ccc(NC(=O)Cc3ccc(OC)cc3)cc21 | inactive
44 | CCCC1CCC(=NNC(=S)NCCc2ccccc2)CC1 (stereo unspecified) | 7.31 µM (active)
45 | Cc1cccc2cc(C#N)c(N3CCCC3)nc12 | inactive
46 | CCS(=O)(=O)C1=NSC2=NC(=O)/C(=C\c3ccc(OS(=O)(=O)c4ccccc4)cc3)C(=N)N21 | inactive
47 | Cc1cccc(NC(=O)C2CC(=O)OC23CCCC3)c1 (stereo unspecified) | inactive
48 | CC(C)CCN1CCN(C/C=C/c2ccco2)CC1CCO (stereo unspecified) | inactive

Row | SMILES | Potency
49 | Cc1cccc(NC(=O)c2nc(S(=O)(=O)Cc3ccccc3)ncc2Cl)c1 | 2.06 µM (active)
50 | Cc1cc(C)c(C#N)c(Nc2cccc(Br)c2)n1 | inactive
51 | N#CCC(=O)N/N=C/c1cn(Cc2ccc3ccccc3c2)c2ccccc12 | 14.6 µM (active)
52 | OCc1n[nH]c(CO)n1 | inactive
53 | Cc1ccc(C(=O)N/N=C/c2cccc3ccccc23)cn1 | inactive
54 | NC(=O)CCN1CCN(S(=O)(=O)/C=C/c2ccccc2)CC1 | inactive
55 | CCOc1ccc(NC(=O)CSc2ncnc3c2sc2ccccc23)cc1 | inactive
56 | CCC(C(=O)NC1CCCCC1)N(C(=O)c1snc(C(N)=O)c1N)c1ccc(OC)cc1OC (stereo unspecified) | 23.1 µM (active)
57 | Cc1ccccc1CN1C(=O)CSCC1(C)C(=O)Nc1c(C)cccc1C (stereo unspecified) | inactive
58 | O=C(CN1C(=O)NC(Cc2c[nH]c3ccccc23)C1=O)Nc1ccccc1C(F)(F)F (stereo unspecified) | inactive
59 | CC(C)OC(=O)c1ccc(NCc2cc(O)ccc2O)cc1Cl | 2.59 µM (active)
60 | CCS(=O)(=O)N1CCCC(C(=O)NCc2ccc(C)cc2)C1 (stereo unspecified) | inactive
61 | CCOC(=O)N1CCN(Cc2nc3cc(NC(=O)CC)ccc3n2CC)CC1 | 29.1 µM (active)
62 | O=C(COc1cc2oc(=O)c3c(c2cc1Cl)CCC3)NCCCN1CCOCC1 | inactive
63 | COc1ccc(C(C)(O)c2nc(-c3cc(F)cc(F)c3)cs2)cc1 (stereo unspecified) | 16.4 µM (active)
64 | C=CCNc1nnc(C)c2ccccc12 | inactive
65 | N#C/C=C/N1CCN(Cc2ccc3c(c2)OCO3)CC1 | inactive
66 | Cc1cc(C)c[n+](-c2nc3ccccc3nc2[N-]S(=O)(=O)c2cccs2)c1 | inactive
67 | CCCNC(=O)C1(C)CCCN(Cc2c(C)nn(-c3ccccc3)c2C)C1 (stereo unspecified) | inactive
68 | Fc1ccccc1OCCSc1nc2ccccc2o1 | inactive
69 | Cc1ccc(C(=O)Nc2ncccc2C)cc1S(=O)(=O)N1CCOCC1 | inactive
70 | COc1ccc(-c2cc(C(F)(F)F)nc(SCC(=O)Nc3ccc4c(c3)OCO4)n2)cc1OC | inactive
71 | O=C(Cn1cnc2c(OCc3ccccc3)ncnc21)NCCCn1ccnc1 | inactive
